# Data from PubChem BioAssay (NCATS).
# “And” between values parts separate entries of the source, which are not always exact repeats. Identical values can stand only once. Records with an inconclusive call do not appear. Where a call stands in place of a potency, no number is given. The source made the active and inactive calls. Unless noted, calls follow the shape of the dose curve; as a rule, active = well fitted curve in the direction sought with a large enough effect; inconclusive = small, poorly fitted or top-dose-only effect, or another doubt; inactive = no such curve, though single readings can be large; an effect the other way counts as inactive or inconclusive.
# Columns and labels:
# [1] = qHTS to identify inhibitors of the type 1 interferon - major histocompatibility complex class I in skeletal muscle: primary screen against the NCATS Mechanism Interrogation Plate v5.0 (MIPE) Libary (AID 1347411); also: nearly all actives have a fitted effect of over 65% in size; also: potency is read from the fitted curve at half-maximal effect
# Summary of the method: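 Cells were genome-edited human myoblasts carrying a HiBit tag on endogenous HLA-B. They were treated with IFN-beta (4.0 ng/ml) and titrated compounds (top 46 uM) for 24 hrs before lytic HiBiT detection.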
# [2] = biological target: Calcium and integrin-binding protein 1 (Homo sapiens) (UniProt Q99828); experiment: Primary qHTS for Identification of Calcium Integrin Binding Protein 1 (CIB1) Competitor (AID 1508620);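 also: GST tagged CIB1 binding a fluorescein labelled alphaIIb integrin peptide tracer; top concentration of the series differs between compounds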
# Summary of the method: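 Fluorescence polarization competition: CIB1-GST (1 uM final) preincubated with compound 15 min at room temperature, then FITC-labeled alphaIIb peptide (100 nM final) added for another 15 min. Polarization read at Ex 480/Em 540.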
# [3] = Primary qHTS for small molecule stabilizers of the endoplasmic reticulum resident proteome: Secreted ER Calcium Modulated Protein (SERCaMP) assay (AID 1508630)
# Summary of the method: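 GLuc-SERCaMP-expressing SH-SY5Y cells, pretreated 16 h with compound, are challenged with thapsigargin to empty ER calcium stores; after 4 h, coelenterazine is added directly to the medium and luminescence is imaged.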
# [4] = biological target: Protein phosphatase 1D (Homo sapiens) (UniProt O15297); experiment: RapidFire Mass Spectrometry qHTS Assay for Modulators of WT P53-Induced Phosphatase 1 (WIP1) (AID 1347424);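 also: amount of dephosphorylated VEPPL-S-QETFS peptide product formed by WIP1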
# Summary of the method: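 WIP1 (10 nM final) was preincubated 1 h at room temperature with compounds in Tris-HCl pH 7.5, 30 mM MgCl2, TCEP, EGTA, BSA; 2 uM VEPPL-pS-QETFS phosphopeptide was added for 5 min, quenched with formic acid, and dephosphorylated product quantified by RapidFire MS.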
# [5] = biological target: Protein phosphatase 1D (Homo sapiens) (UniProt O15297); experiment: Rhodamine-PBP qHTS Assay for Modulators of WT P53-Induced Phosphatase 1 (WIP1) (AID 1347425)
# Summary of the method: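 The read-out is the change in Rhodamine-PBP fluorescence (f1 - f0, ex 525/em 598 nm) as Pi is released, read each minute for 11 min. Final reaction: 5 nM WIP1, 10 uM phosphopeptide VEPPL-pS-QETFS, 10 uM Rh-PBP, 50 mM Tris-HCl pH 7.5, 30 mM MgCl2. Compound was preincubated with enzyme for 1 hour at room temperature.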
# [6] = Primary qHTS for inhibitors of La Crosse Virus (LACV) - induced cell death in SH-SY5Y cells (AID 1508616);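 also: top concentration of the series differs between compounds; higher means more rescue of cells from virus-induced death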
# Summary of the method: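 Readout was luminescence from ATPLite 1step added after a 6-day LACV infection (0.01 MOI) of SH-SY5Y cells that had received pin-transferred compound 24 hr after seeding.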
# [7] = A High-Content qHTS Against Drug Library for the Identification of Small Molecules that Inhibit DYT1 Early Onset Primary Dystonia-Associated Cell Pathology (AID 1645839; calls by dose curve)
# Summary of the method: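 Readout: %pathology, the punctate EGFP-TorsinA distribution from imaging, as the primary channel and cell count as the toxicity counterscreen. HEK293 Flp-In cells expressing delE TorsinA were induced with tetracycline and treated with compound for 48 h.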
# [8] = biological target: Cytochrome P450 2C9 (Homo sapiens) (UniProt P11712); experiment: Cytochrome P450 family 2 subfamily C member 9 (CYP2C9) small molecule antagonists: luciferase biochemical (cell-free) qHTS assay (AID 1645842; active = well fitted curve in the direction sought with a large enough effect in the repeat runs; an effect the other way counts as inactive or inconclusive; also: nearly all actives have a fitted effect of over 55% in size; also: potency is read from the fitted curve at half-maximal effect)
# Summary of the method: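 Luminescence, after 20 min with luciferin detection reagent, reflected CYP2C9 turnover during a 1 h NADPH-driven reaction at 37C. Enzyme-substrate mix contained 0.4% bovine serum albumin and was preincubated with compound 10 min at room temperature.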
# [9] = Primary qHTS for inhibitors of nuclear receptor binding SET domain protein 2 (NSD2) in an isogenic RCH-ACV NSD2 p.E1099K mutant (9B) (AID 1645876); also: nearly all actives have a fitted effect of over 70% in size; also: potency is read from the fitted curve at half-maximal effect
# [10] = Primary qHTS for inhibitors of nuclear receptor binding SET domain protein 2 (NSD2) in an RCH-ACV wild type WT cells (2C) (AID 1645877); also: nearly all actives have a fitted effect of over 70% in size; also: potency is read from the fitted curve at half-maximal effect
# [11] = biological target: Cytochrome P450 2D6 (Homo sapiens) (UniProt P10635); experiment: Cytochrome P450 family 2 subfamily D member 6 (CYP2D6) small molecule antagonists: luciferase biochemical (cell-free) qHTS assay (AID 1645840; active = well fitted curve in the direction sought with a large enough effect in the repeat runs; an effect the other way counts as inactive or inconclusive; also: nearly all actives have a fitted effect of over 55% in size; also: potency is read from the fitted curve at half-maximal effect)
# Summary of the method: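 P450-Glo luminescent screen: recombinant CYP2D6 enzyme–proluciferin substrate mix preincubated with compound 10 min at room temperature, then NADPH regeneration added for 1 h at room temperature. Detection reagent added for 20 min; luciferin light read as relative luminescence units.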
# [12] = qHTS to identify inhibitors of the type 1 interferon - major histocompatibility complex class I in skeletal muscle: primary screen against the NCATS Pharmaceutical Collection (AID 1347407);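 also: luminescence of HiBiT knocked into endogenous HLA-B as interferon-induced MHC class I level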
# Summary of the method: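 Immortalized human myoblasts (C25cl48) with HiBiT knocked into endogenous HLA-B*08:01 were stimulated with 4 ng/ml IFN-beta and treated with compounds (8-point, 1:5, top 46 uM final) for 24 h at 37 C; HiBiT lytic luminescence read.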
# [13] = biological target: Cytochrome P450 3A4 (Homo sapiens) (UniProt P08684); experiment: Cytochrome P450 family 3 subfamily A member 4 (CYP3A4) small molecule antagonists: luciferase qHTS assay (AID 1645841; active = well fitted curve in the direction sought with a large enough effect in the repeat runs; an effect the other way counts as inactive or inconclusive; also: nearly all actives have a fitted effect of over 45% in size)
# Summary of the method: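 P450-Glo CYP3A4 enzyme with proluciferin substrate was preincubated with DMSO-dissolved compounds for 10 min at room temperature. NADPH regeneration solution started a 1 h reaction. Detection reagent stopped it, and luminescence was read after 20 min.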
# [14] = biological target: Catechol O-methyltransferase (Homo sapiens) (UniProt P21964); experiment: Confirmatory Screen for Target Class Profiling of Small Molecule Inhibitors of Methyltransferases (AID 1745852; calls by dose curve); settings: MTase-Glo luminescence, SAH detection, recombinant enzyme; measured here: COMT max response; stronger effect = lower value
# [15] = biological target: Guanidinoacetate N-methyltransferase (Homo sapiens) (UniProt Q14353); experiment: as above; settings: activity change, negative = inhibition: at 57.3 µM (top of the series)
# Sequence of Cytochrome P450 2D6 (Homo sapiens) (P10635 whole entry, looked up): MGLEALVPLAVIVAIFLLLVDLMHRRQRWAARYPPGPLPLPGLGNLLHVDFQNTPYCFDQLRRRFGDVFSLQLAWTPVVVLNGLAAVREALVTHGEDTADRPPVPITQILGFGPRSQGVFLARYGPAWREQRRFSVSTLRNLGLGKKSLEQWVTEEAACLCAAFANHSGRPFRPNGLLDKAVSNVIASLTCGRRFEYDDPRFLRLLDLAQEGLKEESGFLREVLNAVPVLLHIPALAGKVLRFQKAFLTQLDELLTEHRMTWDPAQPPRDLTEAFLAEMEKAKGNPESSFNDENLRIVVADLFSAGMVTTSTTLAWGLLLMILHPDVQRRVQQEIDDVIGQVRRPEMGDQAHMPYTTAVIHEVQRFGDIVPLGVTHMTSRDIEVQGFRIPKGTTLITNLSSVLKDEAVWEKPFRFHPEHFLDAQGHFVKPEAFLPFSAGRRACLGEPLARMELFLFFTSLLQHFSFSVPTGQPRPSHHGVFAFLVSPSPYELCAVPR
# Sequence of Calcium and integrin-binding protein 1 (Homo sapiens) (Q99828 whole entry, looked up): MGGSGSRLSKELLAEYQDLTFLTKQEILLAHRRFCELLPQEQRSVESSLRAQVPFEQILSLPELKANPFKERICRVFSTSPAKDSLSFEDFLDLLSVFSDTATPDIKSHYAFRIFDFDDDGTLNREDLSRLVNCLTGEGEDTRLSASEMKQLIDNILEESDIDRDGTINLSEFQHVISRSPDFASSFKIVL
# Sequence of Cytochrome P450 2C9 (Homo sapiens) (P11712 whole entry, looked up): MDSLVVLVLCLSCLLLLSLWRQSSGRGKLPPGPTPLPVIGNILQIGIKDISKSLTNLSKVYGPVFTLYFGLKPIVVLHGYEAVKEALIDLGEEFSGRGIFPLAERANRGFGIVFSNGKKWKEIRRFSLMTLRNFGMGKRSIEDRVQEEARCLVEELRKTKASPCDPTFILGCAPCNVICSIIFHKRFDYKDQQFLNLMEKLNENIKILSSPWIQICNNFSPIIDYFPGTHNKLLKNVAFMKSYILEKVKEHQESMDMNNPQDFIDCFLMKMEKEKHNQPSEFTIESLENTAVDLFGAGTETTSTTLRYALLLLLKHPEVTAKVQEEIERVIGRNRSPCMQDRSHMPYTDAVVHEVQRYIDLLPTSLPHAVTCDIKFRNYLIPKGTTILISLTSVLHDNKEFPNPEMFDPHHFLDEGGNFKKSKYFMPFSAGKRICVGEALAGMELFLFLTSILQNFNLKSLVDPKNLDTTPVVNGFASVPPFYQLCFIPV
# Sequence of Protein phosphatase 1D (Homo sapiens) (O15297 whole entry, looked up): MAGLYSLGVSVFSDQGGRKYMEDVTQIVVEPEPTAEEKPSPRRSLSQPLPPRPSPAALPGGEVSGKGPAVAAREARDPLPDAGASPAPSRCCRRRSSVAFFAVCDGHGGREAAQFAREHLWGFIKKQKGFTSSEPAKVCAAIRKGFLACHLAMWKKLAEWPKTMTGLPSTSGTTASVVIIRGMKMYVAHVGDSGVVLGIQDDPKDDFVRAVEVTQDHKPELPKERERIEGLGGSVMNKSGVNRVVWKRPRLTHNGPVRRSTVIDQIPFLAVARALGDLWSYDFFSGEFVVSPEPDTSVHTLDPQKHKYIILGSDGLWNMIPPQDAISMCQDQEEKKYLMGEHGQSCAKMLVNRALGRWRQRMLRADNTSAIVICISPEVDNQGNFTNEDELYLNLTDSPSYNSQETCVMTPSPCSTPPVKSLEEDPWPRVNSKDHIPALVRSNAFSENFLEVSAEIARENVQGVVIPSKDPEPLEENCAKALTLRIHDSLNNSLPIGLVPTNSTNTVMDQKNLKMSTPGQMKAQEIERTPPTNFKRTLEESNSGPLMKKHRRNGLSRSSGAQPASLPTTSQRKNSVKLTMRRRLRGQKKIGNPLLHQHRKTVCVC
# Sequence of Catechol O-methyltransferase (Homo sapiens) (P21964 whole entry, looked up): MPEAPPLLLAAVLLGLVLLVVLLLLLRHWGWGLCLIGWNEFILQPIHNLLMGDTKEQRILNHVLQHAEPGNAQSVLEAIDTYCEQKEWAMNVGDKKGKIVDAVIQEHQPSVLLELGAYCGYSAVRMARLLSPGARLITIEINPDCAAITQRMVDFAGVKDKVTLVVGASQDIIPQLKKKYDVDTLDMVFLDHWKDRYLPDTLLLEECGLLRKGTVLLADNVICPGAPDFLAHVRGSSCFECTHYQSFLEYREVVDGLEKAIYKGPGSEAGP
# Sequence of Cytochrome P450 3A4 (Homo sapiens) (P08684 whole entry, looked up): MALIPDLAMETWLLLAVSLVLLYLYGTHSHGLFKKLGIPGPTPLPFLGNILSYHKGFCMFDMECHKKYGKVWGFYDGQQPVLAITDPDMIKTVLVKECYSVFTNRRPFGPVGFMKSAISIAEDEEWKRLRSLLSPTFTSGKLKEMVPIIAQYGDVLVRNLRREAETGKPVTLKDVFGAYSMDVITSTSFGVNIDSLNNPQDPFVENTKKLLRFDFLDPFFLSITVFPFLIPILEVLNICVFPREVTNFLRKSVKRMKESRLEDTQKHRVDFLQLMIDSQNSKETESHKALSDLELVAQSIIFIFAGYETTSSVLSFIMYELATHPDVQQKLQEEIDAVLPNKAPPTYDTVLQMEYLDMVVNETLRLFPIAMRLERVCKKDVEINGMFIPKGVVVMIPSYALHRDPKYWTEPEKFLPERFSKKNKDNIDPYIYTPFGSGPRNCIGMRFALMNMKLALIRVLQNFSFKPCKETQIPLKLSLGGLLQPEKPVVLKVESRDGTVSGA
smiles,measurement,setting,value
CCCCCCCCCCCC(CC1OC(=O)C1CCCCCC)OC(=O)C(CC(C)C)NC=O (stereo not given),Potency,[1],inactive
same,Potency,[2],inactive
O=c1ccn([C@@H]2O[C@H](CO)[C@H](O)[C@@H]2F)c(=O)[nH]1,Potency,[1],inactive
same,Potency,[2],inactive
same,outcome,[3],inactive
CCCCC(=O)O[C@]1(C(=O)CO)[C@@H](C)C[C@H]2[C@@H]3CCC4=CC(=O)C=C[C@]4(C)[C@@]3(F)[C@@H](O)C[C@@]21C,Potency,[1],inactive
same,Potency,[4],inactive
same,outcome,[5],inactive
same,outcome,[6],inactive
same,Potency,[2],inactive
same,outcome,[3],inactive
same,outcome,[7],inactive
same,Potency,[8],15.5 µM (active)
same,Potency,[9],inactive
same,Potency,[10],8.4 nM (active) and 33.2 nM (active)
C#CCC(Cc1cnc2nc(N)nc(N)c2n1)c1ccc(C(=O)N[C@@H](CCC(=O)O)C(=O)O)cc1 (stereo not given in full),Potency,[1],inactive
same,Potency,[2],inactive
same,outcome,[3],inactive
same,Potency,[11],inactive
same,Potency,[8],inactive
same,Potency,[9],0.0047 µM (active)
same,Potency,[10],0.0053 µM (active)
COc1cc(OC)c(NC(=O)Nc2cc(C)on2)cc1Cl,Potency,[1],inactive
same,Potency,[2],inactive
same,outcome,[3],inactive
O=C(Nc1ccc(Oc2ccnc3[nH]ccc23)c(F)c1)c1cccn(-c2ccc(F)cc2)c1=O,Potency,[1],inactive
same,Potency,[2],inactive
same,outcome,[3],inactive
same,Potency,[11],inactive
same,Potency,[8],1.9 µM (active)
same,Potency,[9],16.6 µM (active)
OCCNC1CCCc2c1[nH]c1ccc(-c3ccccc3)cc21 (stereo not given),Potency,[1],20.8 µM (active)
same,Potency,[2],inactive
same,outcome,[3],inactive
same,Potency,[11],15.1 µM (active)
same,Potency,[8],26.8 µM (active)
same,Potency,[9],11.8 µM (active)
same,Potency,[10],11.8 µM (active)
Nc1ccn(C2CO[C@H](CO)O2)c(=O)n1 (stereo not given in full),outcome,[12],inactive
same,Potency,[1],inactive
same,Potency,[4],inactive
same,outcome,[5],inactive
same,outcome,[6],inactive
same,outcome,[7],inactive
same,Potency,[11],inactive
same,Potency,[13],inactive
same,Potency,[8],inactive
COc1ccc(S(=O)(=O)Nc2cc(-c3c(O)ccc4ccccc34)c(O)c3ccccc23)cc1,Potency,[1],16.5 µM (active)
same,Potency,[2],inactive
same,outcome,[3],inactive
CCc1nc(-c2cccc(C)c2)c(-c2ccnc(NC(=O)c3ccccc3)c2)s1,Potency,[1],inactive
same,Potency,[2],inactive
same,outcome,[3],inactive
same,Potency,[11],inactive
same,Potency,[8],2.68 µM (active)
same,Potency,[9],20.5 µM (active)
same,Potency,[10],16.3 µM (active)
c1ccc2c(Oc3nc(Nc4ccc(N5CCOCC5)cc4)c4ncn(C5CCCCC5)c4n3)cccc2c1,Potency,[1],inactive
same,Potency,[2],inactive
same,outcome,[3],inactive
same,Potency,[11],inactive
same,Potency,[8],4.77 µM (active)
same,Potency,[9],inactive
same,Potency,[10],inactive
same,activity,[14],0.484%
same,"activity change, negative = inhibition",[15],-1.84%
Nc1nc(N)c2nc(-c3cccc(O)c3)c(-c3cccc(O)c3)nc2n1,Potency,[1],inactive
same,Potency,[2],inactive
same,outcome,[3],inactive
same,Potency,[9],16.4 µM (active) and 18.6 µM (active)
same,Potency,[10],13 µM (active) and 16.6 µM (active)
CCCCOc1ccc(C(=O)Nc2ccc(F)cc2F)cc1,Potency,[1],inactive
same,Potency,[2],inactive
same,outcome,[3],inactive
same,Potency,[8],7.56 µM (active)
same,Potency,[9],inactive
same,Potency,[10],inactive
Cc1cnc(Nc2ccc(N3CCN(C)CC3)cc2)nc1Nc1cccc(S(=O)(=O)NC(C)(C)C)c1,Potency,[1],11.7 µM (active)
same,Potency,[2],inactive
same,outcome,[3],inactive
same,Potency,[8],inactive
same,Potency,[9],1.66 µM (active)
same,Potency,[10],1.86 µM (active)
same,activity,[14],8.73%
same,"activity change, negative = inhibition",[15],-1.34%
FC(F)(F)c1ccc(Nc2nc3ccc(Oc4ccnc(-c5ncc(C(F)(F)F)[nH]5)c4)cc3[nH]2)cc1,Potency,[1],inactive
same,Potency,[2],inactive
same,outcome,[3],inactive
same,Potency,[8],23.9 µM (active)
same,Potency,[9],14.8 µM (active)
same,Potency,[10],23.5 µM (active)
CCCCCCCN(CC)CCCC(O)c1ccc(NS(C)(=O)=O)cc1 (stereo not given),Potency,[1],inactive
same,Potency,[2],inactive
same,outcome,[3],inactive
same,Potency,[9],inactive
same,Potency,[10],inactive
C[C@](Cc1c[nH]c2ccccc12)(NC(=O)OC1C2CC3CC(C2)CC1C3)C(=O)NC[C@H](NC(=O)CCC(=O)O)c1ccccc1 (stereo not given in full),Potency,[1],inactive
same,Potency,[2],inactive
same,outcome,[3],inactive
same,Potency,[9],inactive
same,Potency,[10],inactive
CC(C)NC[C@@H](C(=O)N1CCN(c2ncnc3c2[C@H](C)C[C@H]3O)CC1)c1ccc(Cl)cc1,Potency,[1],inactive
same,Potency,[2],inactive
same,outcome,[3],inactive
same,Potency,[9],1.66 µM (active)
same,Potency,[10],2.63 µM (active)
C[C@H](NC(=O)Cc1cc(F)cc(F)c1)C(=O)N[C@H](C(=O)OC(C)(C)C)c1ccccc1,Potency,[1],inactive
same,Potency,[2],inactive
same,outcome,[3],inactive
same,Potency,[9],inactive
same,Potency,[10],inactive
CCOC(=O)C1=C(C)NC(=S)NC1c1cccc(O)c1 (stereo not given),Potency,[1],inactive
same,Potency,[2],inactive
same,outcome,[3],inactive
same,Potency,[9],inactive
Cc1ccc(O)c(C(CCN(C(C)C)C(C)C)c2ccccc2)c1 (stereo not given),Potency,[1],inactive
same,Potency,[2],inactive
same,outcome,[3],inactive
same,Potency,[9],inactive
same,Potency,[10],inactive
